# Reference: PubChem BioAssay (EPA / NIEHS)
# Records with an inconclusive call do not appear. Calls of active or inactive are those of the source. The calls were made as follows, unless noted: active = hit-call score of the fitted dose curve at least 0.9, where 1 is the maximum; inconclusive = response in the unintended direction; inactive = score below 0.9.
# What was measured:
# [1] = molecular target: Estrogen receptor (Homo sapiens) (UniProt P03372); assay: CCTE_Deisenroth_AIME_384WELL_LUC_Active: CCTE's 384-well Estrogen Receptor Transactivation Assay with AIME metabolic competence (ERTA luciferase; metabolism positive), Deisenroth Lab (AID 2284030)
# Estrogen receptor (Homo sapiens), sequence (P03372 whole entry, looked up): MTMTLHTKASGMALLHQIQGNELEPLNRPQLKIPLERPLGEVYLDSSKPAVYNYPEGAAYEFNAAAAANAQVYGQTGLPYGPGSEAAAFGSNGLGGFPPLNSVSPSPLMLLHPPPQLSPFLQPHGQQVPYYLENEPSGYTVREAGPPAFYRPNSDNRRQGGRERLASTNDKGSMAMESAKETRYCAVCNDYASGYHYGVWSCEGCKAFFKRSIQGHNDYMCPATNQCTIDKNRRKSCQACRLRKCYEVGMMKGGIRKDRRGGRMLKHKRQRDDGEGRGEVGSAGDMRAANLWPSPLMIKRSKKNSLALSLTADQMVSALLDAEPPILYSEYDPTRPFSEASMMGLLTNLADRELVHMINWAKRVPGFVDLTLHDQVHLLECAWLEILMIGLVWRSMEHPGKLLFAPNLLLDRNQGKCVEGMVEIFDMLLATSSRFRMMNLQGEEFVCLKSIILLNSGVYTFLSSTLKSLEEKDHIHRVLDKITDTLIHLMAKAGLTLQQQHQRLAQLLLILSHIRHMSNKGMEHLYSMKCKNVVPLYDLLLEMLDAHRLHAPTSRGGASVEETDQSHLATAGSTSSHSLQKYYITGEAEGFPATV
# In short: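 Test chemicals (10-point series, 0.002 - 200 uM) were preincubated 2 hours with alginate-immobilized phenobarbital/beta-naphthoflavone-induced male Sprague Dawley rat liver S9; conditioned medium then went onto VM7Luc4E2 breast cells for 24 hour. Luciferase gain-of-signal fitted relative to 17beta-estradiol.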
# [2] = CCTE_Deisenroth_AIME_384WELL_CTox_Active: Cytotoxicity Assessment (CTOX) in CCTE's 384-well Estrogen Receptor Transactivation Assay with AIME metabolic competence (metabolism positive), Deisenroth Lab (AID 2284037);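 also: chemicals first conditioned 2 h by alginate-bound induced rat liver S9 before cells; activity means signal loss indicating cell death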
# In short: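 VM7Luc4E2 breast cells received medium pre-incubated 2 h with chemical over alginate microspheres holding induced male Sprague Dawley rat liver S9; viability read 24 h later by protease-substrate fluorescence. Loss of signal, bidirectional fit, 0.002–200 uM.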
# [3] = molecular target: Estrogen receptor (Homo sapiens) (UniProt P03372); assay: CCTE_Deisenroth_AIME_384WELL_LUC_Inactive: CCTE's 384-well Estrogen Receptor Transactivation Assay without AIME metabolic competence (ERTA luciferase; metabolism negative), Deisenroth Lab (AID 2284038);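 also: hits raise estrogen receptor luciferase signal so potencies reflect agonists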
# In short: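 Metabolism-negative mode: chemicals (10-point, 0.002–200 uM) held 2 h with alginate-water microspheres, then conditioned medium applied to VM7Luc4E2 cells for 24 h. Luciferase induction referenced to 17beta-estradiol.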
# [4] = CCTE_Deisenroth_AIME_384WELL_CTox_Inactive: Cytotoxicity Assessment (CTOX) in CCTE's 384-well Estrogen Receptor Transactivation Assay without AIME metabolic competence (metabolism negative), Deisenroth Lab (AID 2284039);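 also: cell viability via live-cell protease substrate cleaved to fluorescent probe; cells exposed 24 h to medium preincubated 2 h with alginate-water beads without S9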
# In short: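 Fluorescent protease-substrate viability readout after 24 h exposure of VM7Luc4E2 cells to conditioned medium. Chemicals (0.002–200 uM) first sat 2 h over alginate-water beads, no S9. Data fitted bidirectionally, loss of signal meaning viability loss.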
# [5] = CCTE_Shafer_MEA_dev_firing_rate_mean: CCTE's Neural Network Formation Assay for Mean Firing Rate, Shafer Lab (AID 2284031; active = hit-call score of the fitted dose curve at least 0.9, where 1 is the maximum; inactive = score below 0.9)
# In short: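 Rat primary cortical neurons were seeded on multielectrode arrays and treated from plating through day 12, with redosing at each feed. Spontaneous spiking was recorded four times; mean firing rate AUC was fitted downward against DMSO.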
# [6] = CCTE_Shafer_MEA_dev_per_burst_spike_percent: CCTE's Neural Network Formation Assay for Percent of Spikes in a Burst, Shafer Lab (AID 2284032; active = hit-call score of the fitted dose curve at least 0.9, where 1 is the maximum; inactive = score below 0.9)
# In short: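 Rat primary cortical neurons on 16-electrode MEA wells, dosed from plating day 0 for 12 days with renewal on DIV 5 and 9; spikes-in-bursts percentage averaged over bursting electrodes, collapsed as AUC across days 5, 7, 9, 12; loss direction versus DMSO.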
# [7] = CCTE_Shafer_MEA_dev_active_electrodes_number: CCTE's Neural Network Formation Assay for Number of Active Electrodes, Shafer Lab (AID 2284040);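 as to AC50: potency for loss of active electrodes versus DMSO so lower counts are hits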
# In short: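 Primary rat cortical neurons on 16-electrode MEA wells, exposed from day 0 through day 12 with compound renewed at DIV 5 and 9 feeds. Active electrodes (mean firing ≥5 spikes/min) counted at DIV 5, 7, 9, 12; trapezoidal AUC across days, loss-of-signal versus DMSO.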
# [8] = CCTE_Shafer_MEA_dev_burst_rate: CCTE's Neural Network Formation Assay for Burst Rate, Shafer Lab (AID 2284042; active = hit-call score of the fitted dose curve at least 0.9, where 1 is the maximum; inactive = score below 0.9)
# In short: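 Exposure ran continuously over 12 days of network development in rat cortical cultures, with compound refreshed during full media changes on DIV 5 and 9. Single-electrode bursts per recording time, well-mean over active electrodes, trapezoidal AUC across days 5–12, fitted downward relative to DMSO.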
# [9] = CCTE_Shafer_MEA_dev_bursting_electrodes_number: CCTE's Neural Network Formation Assay for Number of Bursting Electrodes, Shafer Lab (AID 2284043);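 as to AC50: potency is for loss of bursting electrodes relative to DMSO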
# In short: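 Primary rat cortical neurons were cultured on PEI-coated 48-well MEA plates (16 electrodes/well) and exposed from plating through day 12, with compound renewed at feeds on DIV 5 and 9. Electrodes bursting ≥1 per 2 min were counted on DIV 5, 7, 9, 12; trapezoidal AUC taken.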
smiles,measurement,setting,value
CC1(C)C(=O)NC(=O)N1CO,outcome,[1],inactive
same,outcome,[2],inactive
same,outcome,[3],inactive
same,outcome,[4],inactive
CC(C)OC(=O)C(C)(C)Oc1ccc(C(=O)c2ccc(Cl)cc2)cc1,outcome,[1],inactive
same,outcome,[2],inactive
same,outcome,[3],inactive
same,outcome,[4],inactive
CC(C)c1cccc(C(C)C)c1,outcome,[1],inactive
same,outcome,[2],inactive
same,outcome,[3],inactive
same,outcome,[4],inactive
O=C1CCCCC1,outcome,[1],inactive
same,outcome,[2],inactive
same,outcome,[3],inactive
same,outcome,[4],inactive
CCCCCCC(CCCCCCCCCCC(=O)OCC(COC(C)=O)OC(C)=O)OC(C)=O (stereo not drawn),outcome,[1],inactive
same,outcome,[3],inactive
same,outcome,[4],inactive
COC(=O)CCC(=O)OC,outcome,[1],inactive
same,outcome,[3],inactive
CC(=O)O,outcome,[2],inactive
same,outcome,[4],inactive
CN(C)CCCN(C)CCCN(C)C,outcome,[1],inactive
same,outcome,[2],inactive
same,outcome,[3],inactive
same,outcome,[4],inactive
Cc1occc(=O)c1O,outcome,[4],inactive
CCCCC(CC)CO (stereo not drawn),outcome,[2],inactive
same,outcome,[4],inactive
NC1CCCCC1,outcome,[1],inactive
same,outcome,[3],inactive
CCCCCCCC(=O)OC,outcome,[1],inactive
same,outcome,[2],inactive
same,outcome,[3],inactive
same,outcome,[4],inactive
O=C(O)c1cccnc1,outcome,[4],inactive
CCCCCCC(C=O)=Cc1ccccc1,outcome,[4],inactive
CCOCCOCCO,outcome,[2],inactive
same,outcome,[4],inactive
O=C(O)c1[nH]n(-c2ccc(S(=O)(=O)O)cc2)c(=O)c1N=Nc1ccc(S(=O)(=O)O)cc1,outcome,[1],inactive
same,AC50,[2],100 µM (active)
same,outcome,[3],inactive
same,AC50,[4],100 µM (active)
C/C=C/C=C/C(=O)O,outcome,[2],inactive
same,outcome,[4],inactive
CCCCCCCCCCCCCCCCO,outcome,[1],inactive
same,outcome,[2],inactive
same,outcome,[3],inactive
CC(C)(O)c1ccc(CNC(=O)c2cccnc2Oc2ccc(F)cc2)cc1,outcome,[2],inactive
O=C1O[C@H]([C@H](O)CO)C(O)=C1O,outcome,[4],inactive
CC(=O)CC(c1ccccc1)c1c(O)c2ccccc2oc1=O (stereo not drawn),outcome,[5],inactive
same,outcome,[6],inactive
same,outcome,[2],inactive
same,outcome,[4],inactive
same,AC50,[7],2.98 µM (active)
same,outcome,[8],inactive
same,AC50,[9],2.98 µM (active)
OCC(O)CO,outcome,[5],inactive
same,outcome,[6],inactive
same,outcome,[7],inactive
same,outcome,[8],inactive
same,outcome,[9],inactive
COC(=O)CCCC(=O)OC,outcome,[2],inactive
O=C1NC(=O)C(c2ccccc2)(c2ccccc2)N1,outcome,[5],inactive
same,outcome,[6],inactive
same,outcome,[7],inactive
same,outcome,[8],inactive
same,outcome,[9],inactive
Oc1ccccc1O,AC50,[2],100 µM (active)
same,AC50,[4],51.8 µM (active)
NC=O,outcome,[2],inactive
same,outcome,[4],inactive
O=[Si]=O,outcome,[1],inactive
same,outcome,[2],inactive
same,outcome,[3],inactive
same,outcome,[4],inactive
CC(=O)OCC(COC(C)=O)OC(C)=O,outcome,[2],inactive
